Key:
[1] = molecular target: Ribosomal protein S6 kinase alpha-6 (Homo sapiens) (UniProt Q9UK32); conditions: at 1 µM;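 further: each value is a mean inhibition of RSK4 from a GSK PKIS panel screen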
[2] = molecular target: T1, Serine/threonine-protein kinase Sgk1 (Homo sapiens) (UniProt O00141); conditions: at 0.1 µM
T1 sequence (whole entry): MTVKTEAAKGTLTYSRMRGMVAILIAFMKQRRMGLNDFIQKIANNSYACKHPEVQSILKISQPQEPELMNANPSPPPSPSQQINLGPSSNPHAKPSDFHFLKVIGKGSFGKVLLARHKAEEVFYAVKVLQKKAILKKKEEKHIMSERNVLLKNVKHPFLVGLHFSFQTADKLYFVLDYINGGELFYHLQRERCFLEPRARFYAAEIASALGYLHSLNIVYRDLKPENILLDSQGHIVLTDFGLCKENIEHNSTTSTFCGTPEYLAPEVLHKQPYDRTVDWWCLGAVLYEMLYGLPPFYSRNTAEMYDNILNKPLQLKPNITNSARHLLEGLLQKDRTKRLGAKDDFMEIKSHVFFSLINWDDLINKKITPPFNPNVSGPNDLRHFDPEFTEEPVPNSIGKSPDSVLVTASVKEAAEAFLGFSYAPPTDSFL

[3] = molecular target: T1, Serine/threonine-protein kinase Sgk1 (Homo sapiens); conditions: at 1 µM
[4] = molecular target: T2, Serine/threonine-protein kinase Sgk2 (Homo sapiens) (UniProt Q9HBY8); conditions: at 0.1 µM
T2 sequence (whole entry): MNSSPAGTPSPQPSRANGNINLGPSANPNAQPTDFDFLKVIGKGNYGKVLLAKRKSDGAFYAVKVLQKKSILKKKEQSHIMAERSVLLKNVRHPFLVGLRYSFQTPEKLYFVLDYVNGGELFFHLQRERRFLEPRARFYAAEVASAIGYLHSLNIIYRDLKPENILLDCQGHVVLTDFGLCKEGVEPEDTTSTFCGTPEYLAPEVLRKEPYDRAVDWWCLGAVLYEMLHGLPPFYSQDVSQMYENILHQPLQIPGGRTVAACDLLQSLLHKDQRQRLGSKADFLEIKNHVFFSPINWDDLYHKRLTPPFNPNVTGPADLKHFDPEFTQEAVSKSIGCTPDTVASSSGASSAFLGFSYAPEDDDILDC

[5] = molecular target: T2, Serine/threonine-protein kinase Sgk2 (Homo sapiens); conditions: at 1 µM
[6] = molecular target: T3, Serine/threonine-protein kinase Sgk3 (Homo sapiens) (UniProt Q96BR1); conditions: at 0.1 µM
T3 sequence (whole entry): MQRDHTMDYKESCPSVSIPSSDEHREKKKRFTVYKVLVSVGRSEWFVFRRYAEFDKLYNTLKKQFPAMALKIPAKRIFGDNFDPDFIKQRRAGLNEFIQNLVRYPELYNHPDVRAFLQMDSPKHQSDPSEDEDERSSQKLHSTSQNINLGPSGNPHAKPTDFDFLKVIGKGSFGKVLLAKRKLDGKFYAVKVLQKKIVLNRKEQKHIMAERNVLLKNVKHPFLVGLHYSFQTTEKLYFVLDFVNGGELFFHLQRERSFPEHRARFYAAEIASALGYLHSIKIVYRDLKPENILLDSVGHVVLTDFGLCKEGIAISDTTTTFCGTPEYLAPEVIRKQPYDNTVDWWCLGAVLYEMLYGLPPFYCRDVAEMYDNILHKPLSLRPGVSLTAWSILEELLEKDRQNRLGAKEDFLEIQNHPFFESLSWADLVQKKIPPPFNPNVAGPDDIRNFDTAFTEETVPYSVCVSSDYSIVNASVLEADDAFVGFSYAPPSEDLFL

[7] = molecular target: T3, Serine/threonine-protein kinase Sgk3 (Homo sapiens); conditions: at 1 µM
[8] = molecular target: 5'-AMP-activated protein kinase catalytic subunit alpha-1 (Homo sapiens) (UniProt Q13131); conditions: at 0.1 µM
[9] = molecular target: 5'-AMP-activated protein kinase catalytic subunit alpha-1 (Homo sapiens) (UniProt Q13131); conditions: at 1 µM
[10] = molecular target: 5'-AMP-activated protein kinase catalytic subunit alpha-2 (Homo sapiens) (UniProt P54646); conditions: at 0.1 µM
[11] = molecular target: 5'-AMP-activated protein kinase catalytic subunit alpha-2 (Homo sapiens) (UniProt P54646); conditions: at 1 µM
[12] = molecular target: T4, NUAK family SNF1-like kinase 1 (Homo sapiens) (UniProt O60285); conditions: at 0.1 µM
T4 sequence (whole entry): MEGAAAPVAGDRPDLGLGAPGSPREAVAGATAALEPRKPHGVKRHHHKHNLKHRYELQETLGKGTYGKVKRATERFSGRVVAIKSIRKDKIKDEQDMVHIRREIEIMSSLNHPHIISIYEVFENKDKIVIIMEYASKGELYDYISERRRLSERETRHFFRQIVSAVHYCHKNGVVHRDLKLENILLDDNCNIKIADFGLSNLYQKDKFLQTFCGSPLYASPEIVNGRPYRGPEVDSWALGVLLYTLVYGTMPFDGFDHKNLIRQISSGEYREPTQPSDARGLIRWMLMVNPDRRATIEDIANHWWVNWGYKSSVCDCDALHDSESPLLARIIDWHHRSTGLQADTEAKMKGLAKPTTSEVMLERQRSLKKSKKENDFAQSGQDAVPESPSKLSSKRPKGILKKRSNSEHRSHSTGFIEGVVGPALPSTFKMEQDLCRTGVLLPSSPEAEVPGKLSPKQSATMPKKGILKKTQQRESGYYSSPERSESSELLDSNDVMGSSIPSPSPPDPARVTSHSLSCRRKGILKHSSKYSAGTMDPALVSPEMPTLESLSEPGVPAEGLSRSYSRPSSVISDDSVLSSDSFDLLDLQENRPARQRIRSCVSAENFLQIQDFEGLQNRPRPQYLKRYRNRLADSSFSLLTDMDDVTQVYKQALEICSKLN

[13] = molecular target: T4, NUAK family SNF1-like kinase 1 (Homo sapiens); conditions: at 1 µM
[14] = molecular target: T5, Serine/threonine-protein kinase BRSK1 (Homo sapiens) (UniProt Q8TDC3); conditions: at 0.1 µM
T5 sequence (whole entry): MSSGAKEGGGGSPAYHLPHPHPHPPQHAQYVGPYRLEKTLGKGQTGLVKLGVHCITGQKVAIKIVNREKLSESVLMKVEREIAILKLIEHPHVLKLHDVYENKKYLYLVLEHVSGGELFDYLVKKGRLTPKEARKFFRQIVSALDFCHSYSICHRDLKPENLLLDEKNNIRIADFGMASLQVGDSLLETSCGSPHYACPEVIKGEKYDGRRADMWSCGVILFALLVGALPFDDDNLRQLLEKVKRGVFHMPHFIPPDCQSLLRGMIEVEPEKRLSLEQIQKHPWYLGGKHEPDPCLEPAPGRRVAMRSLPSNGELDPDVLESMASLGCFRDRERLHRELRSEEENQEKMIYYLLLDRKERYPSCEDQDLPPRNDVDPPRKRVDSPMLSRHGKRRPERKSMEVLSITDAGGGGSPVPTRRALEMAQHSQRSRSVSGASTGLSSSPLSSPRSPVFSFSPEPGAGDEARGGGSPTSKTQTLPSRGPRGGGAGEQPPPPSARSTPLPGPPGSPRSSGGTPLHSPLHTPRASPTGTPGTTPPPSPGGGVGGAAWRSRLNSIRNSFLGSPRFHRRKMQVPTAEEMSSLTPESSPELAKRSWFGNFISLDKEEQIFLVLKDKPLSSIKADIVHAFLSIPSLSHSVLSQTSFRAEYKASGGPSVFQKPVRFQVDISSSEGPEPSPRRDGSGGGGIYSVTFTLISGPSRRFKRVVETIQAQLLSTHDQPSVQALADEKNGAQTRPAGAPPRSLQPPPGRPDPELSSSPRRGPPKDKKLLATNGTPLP

[15] = molecular target: T5, Serine/threonine-protein kinase BRSK1 (Homo sapiens); conditions: at 1 µM
[16] = molecular target: T6, Serine/threonine-protein kinase BRSK2 (Homo sapiens) (UniProt Q8IWQ3); conditions: at 0.1 µM
T6 sequence (whole entry): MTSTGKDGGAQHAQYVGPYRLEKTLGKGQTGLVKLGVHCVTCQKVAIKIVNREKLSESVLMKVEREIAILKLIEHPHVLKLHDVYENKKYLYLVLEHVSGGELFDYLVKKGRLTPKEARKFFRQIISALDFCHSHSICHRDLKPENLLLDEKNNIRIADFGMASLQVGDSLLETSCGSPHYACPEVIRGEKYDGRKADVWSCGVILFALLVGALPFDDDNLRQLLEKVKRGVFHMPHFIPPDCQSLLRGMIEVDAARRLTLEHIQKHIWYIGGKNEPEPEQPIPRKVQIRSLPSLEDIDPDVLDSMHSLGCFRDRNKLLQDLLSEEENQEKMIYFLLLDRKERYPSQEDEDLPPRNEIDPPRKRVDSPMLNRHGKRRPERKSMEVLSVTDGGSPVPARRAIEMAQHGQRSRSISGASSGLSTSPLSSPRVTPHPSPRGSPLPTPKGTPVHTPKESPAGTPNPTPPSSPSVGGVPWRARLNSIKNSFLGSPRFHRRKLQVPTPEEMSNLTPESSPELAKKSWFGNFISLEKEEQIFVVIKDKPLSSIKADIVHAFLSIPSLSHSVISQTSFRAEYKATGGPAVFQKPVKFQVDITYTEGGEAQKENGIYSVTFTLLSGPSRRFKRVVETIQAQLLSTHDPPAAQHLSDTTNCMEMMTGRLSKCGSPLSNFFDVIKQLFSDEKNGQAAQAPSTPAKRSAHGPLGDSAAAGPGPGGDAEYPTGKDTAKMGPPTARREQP

[17] = molecular target: T6, Serine/threonine-protein kinase BRSK2 (Homo sapiens); conditions: at 1 µM
[18] = molecular target: Calcium/calmodulin-dependent protein kinase type 1D (Homo sapiens) (UniProt Q8IU85); conditions: at 0.1 µM
[19] = molecular target: Calcium/calmodulin-dependent protein kinase type 1D (Homo sapiens) (UniProt Q8IU85); conditions: at 1 µM
[20] = molecular target: Calcium/calmodulin-dependent protein kinase type II subunit alpha (Homo sapiens) (UniProt Q9UQM7); conditions: at 0.1 µM;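 further: reported values are averages (mean inhibition of CAMK2A)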
Sequence of Calcium/calmodulin-dependent protein kinase type II subunit alpha (Homo sapiens) (Q9UQM7 whole entry): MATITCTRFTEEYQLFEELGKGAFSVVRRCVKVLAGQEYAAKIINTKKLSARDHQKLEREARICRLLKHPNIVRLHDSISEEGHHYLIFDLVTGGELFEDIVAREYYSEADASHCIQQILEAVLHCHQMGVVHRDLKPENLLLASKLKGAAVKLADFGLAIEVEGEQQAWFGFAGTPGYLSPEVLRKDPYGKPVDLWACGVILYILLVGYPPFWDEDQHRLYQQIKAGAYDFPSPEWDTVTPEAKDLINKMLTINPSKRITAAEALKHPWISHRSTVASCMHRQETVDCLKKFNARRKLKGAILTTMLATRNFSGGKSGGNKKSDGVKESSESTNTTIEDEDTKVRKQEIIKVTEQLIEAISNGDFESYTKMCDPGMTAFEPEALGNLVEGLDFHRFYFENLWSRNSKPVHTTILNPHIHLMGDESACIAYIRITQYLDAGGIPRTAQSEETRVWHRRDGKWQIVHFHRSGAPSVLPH

Sequence of 5'-AMP-activated protein kinase catalytic subunit alpha-1 (Homo sapiens) (Q13131 whole entry, looked up): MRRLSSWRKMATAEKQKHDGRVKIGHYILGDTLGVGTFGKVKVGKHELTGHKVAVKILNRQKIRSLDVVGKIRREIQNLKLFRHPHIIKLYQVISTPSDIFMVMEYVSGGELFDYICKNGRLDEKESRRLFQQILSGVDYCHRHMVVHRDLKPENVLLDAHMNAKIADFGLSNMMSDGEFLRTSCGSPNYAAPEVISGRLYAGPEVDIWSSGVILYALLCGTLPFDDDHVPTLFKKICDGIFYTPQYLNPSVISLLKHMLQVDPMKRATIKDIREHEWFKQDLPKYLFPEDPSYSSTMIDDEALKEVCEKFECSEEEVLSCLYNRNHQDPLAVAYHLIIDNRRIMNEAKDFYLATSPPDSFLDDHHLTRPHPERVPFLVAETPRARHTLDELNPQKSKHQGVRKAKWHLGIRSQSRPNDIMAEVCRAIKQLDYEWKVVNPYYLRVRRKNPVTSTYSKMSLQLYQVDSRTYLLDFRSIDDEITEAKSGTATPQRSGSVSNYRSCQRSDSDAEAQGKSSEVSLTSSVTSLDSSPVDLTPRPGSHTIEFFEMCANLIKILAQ
Sequence of Calcium/calmodulin-dependent protein kinase type 1D (Homo sapiens) (Q8IU85 whole entry, looked up): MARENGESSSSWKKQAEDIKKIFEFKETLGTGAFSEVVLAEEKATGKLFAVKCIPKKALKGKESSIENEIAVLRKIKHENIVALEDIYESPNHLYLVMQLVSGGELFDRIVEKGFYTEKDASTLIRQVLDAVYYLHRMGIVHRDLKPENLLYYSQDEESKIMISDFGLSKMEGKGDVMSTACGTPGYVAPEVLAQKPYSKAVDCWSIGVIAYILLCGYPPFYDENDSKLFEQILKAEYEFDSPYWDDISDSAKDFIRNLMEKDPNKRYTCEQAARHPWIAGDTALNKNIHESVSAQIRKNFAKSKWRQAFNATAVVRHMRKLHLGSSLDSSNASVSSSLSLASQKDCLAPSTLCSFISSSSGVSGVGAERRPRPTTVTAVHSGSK
Sequence of Ribosomal protein S6 kinase alpha-6 (Homo sapiens) (Q9UK32 whole entry): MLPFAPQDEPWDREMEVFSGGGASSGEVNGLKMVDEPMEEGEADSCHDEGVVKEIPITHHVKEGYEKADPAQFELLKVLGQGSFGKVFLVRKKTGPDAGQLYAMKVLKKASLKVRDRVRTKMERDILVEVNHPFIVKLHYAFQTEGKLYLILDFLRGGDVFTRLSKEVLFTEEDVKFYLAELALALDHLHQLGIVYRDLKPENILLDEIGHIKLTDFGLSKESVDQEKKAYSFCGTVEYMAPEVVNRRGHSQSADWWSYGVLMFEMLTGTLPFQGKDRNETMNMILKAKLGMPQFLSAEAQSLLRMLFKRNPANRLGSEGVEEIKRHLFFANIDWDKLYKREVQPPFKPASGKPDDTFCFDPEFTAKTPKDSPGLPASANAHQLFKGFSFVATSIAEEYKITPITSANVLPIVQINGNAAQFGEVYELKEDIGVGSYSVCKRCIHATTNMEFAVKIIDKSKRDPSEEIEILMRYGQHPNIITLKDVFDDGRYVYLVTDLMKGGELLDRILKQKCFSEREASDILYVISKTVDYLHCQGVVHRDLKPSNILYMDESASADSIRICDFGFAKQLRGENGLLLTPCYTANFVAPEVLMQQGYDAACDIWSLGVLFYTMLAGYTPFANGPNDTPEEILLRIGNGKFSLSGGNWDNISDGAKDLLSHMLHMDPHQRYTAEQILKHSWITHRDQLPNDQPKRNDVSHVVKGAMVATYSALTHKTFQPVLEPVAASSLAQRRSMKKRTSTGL
Sequence of 5'-AMP-activated protein kinase catalytic subunit alpha-2 (Homo sapiens) (P54646 whole entry, looked up): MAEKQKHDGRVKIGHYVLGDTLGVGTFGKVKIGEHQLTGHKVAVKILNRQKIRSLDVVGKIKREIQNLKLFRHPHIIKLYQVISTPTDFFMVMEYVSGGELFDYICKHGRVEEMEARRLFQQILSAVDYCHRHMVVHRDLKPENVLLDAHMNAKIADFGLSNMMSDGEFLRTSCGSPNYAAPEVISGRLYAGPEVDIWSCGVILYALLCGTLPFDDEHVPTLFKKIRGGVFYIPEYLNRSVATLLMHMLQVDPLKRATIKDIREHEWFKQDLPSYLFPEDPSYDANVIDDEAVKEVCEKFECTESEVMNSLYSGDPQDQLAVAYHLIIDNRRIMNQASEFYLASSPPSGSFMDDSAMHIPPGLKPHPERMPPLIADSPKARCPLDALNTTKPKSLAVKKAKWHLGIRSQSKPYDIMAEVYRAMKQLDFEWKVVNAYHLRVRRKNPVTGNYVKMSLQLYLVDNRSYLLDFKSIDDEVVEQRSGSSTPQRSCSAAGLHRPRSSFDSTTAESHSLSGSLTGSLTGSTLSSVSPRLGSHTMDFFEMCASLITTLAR

NC(=O)c1ccc(Oc2nccc(-c3c(-c4ccc(F)cc4)ncn3C3CCNCC3)n2)cc1
inhibition [1]: 3.24% | inhibition [2]: 2.88% | inhibition [3]: 3.6% | inhibition [4]: 1.93% | inhibition [5]: 4.5% | inhibition [6]: 3.5% | inhibition [7]: 2.61% | inhibition [8]: 2.33% | inhibition [9]: 3.68% | inhibition [10]: 7.31% | inhibition [11]: 3.28% | inhibition [12]: 1.39% | inhibition [13]: 2.27% | inhibition [14]: 2.39% | inhibition [15]: -0.49% | inhibition [16]: 1.13% | inhibition [17]: 1.56% | inhibition [18]: 0.06% | inhibition [19]: 2.62% | inhibition [20]: 3.03%

Cc1ccc(C(=O)NC2CCC2)cc1-c1ccc(C(=O)NCC2CC2)cc1
inhibition [1]: 1.08% | inhibition [2]: 2.17% | inhibition [3]: 2.8% | inhibition [4]: 0.49% | inhibition [5]: -2.52% | inhibition [6]: 0.54% | inhibition [7]: 1.57% | inhibition [8]: 1.41% | inhibition [9]: 1.46% | inhibition [10]: 1.35% | inhibition [11]: 0.57% | inhibition [12]: 0.27% | inhibition [13]: 5.25% | inhibition [14]: 1.77% | inhibition [15]: 3.1% | inhibition [16]: 1.53% | inhibition [17]: 4.25% | inhibition [18]: 0.09% | inhibition [19]: 2.93% | inhibition [20]: 3.06%

COc1cc(N2CCN(C(C)C)CC2)ccc1Nc1nc(Nc2ccc(F)cc2C(=O)NC[C@@H](O)CO)c2cc[nH]c2n1
inhibition [1]: 8.27% | inhibition [2]: 4.42% | inhibition [3]: 7.18% | inhibition [4]: 2.67% | inhibition [5]: 4.33% | inhibition [6]: 2.59% | inhibition [7]: 6.24% | inhibition [8]: 4.23% | inhibition [9]: 5.78% | inhibition [10]: 2.37% | inhibition [11]: 3.64% | inhibition [12]: 4.38% | inhibition [13]: 17.2% | inhibition [14]: -0.14% | inhibition [15]: 1.34% | inhibition [16]: 2.44% | inhibition [17]: 2.82% | inhibition [18]: 0.93% | inhibition [19]: 11% | inhibition [20]: 4.06%

CN(C)CCCNc1nccc(-c2c(-c3ccc(F)cc3)nn3cc(C(F)(F)F)ccc23)n1
inhibition [1]: 2.42% | inhibition [2]: 1.95% | inhibition [3]: 2.09% | inhibition [4]: 2.67% | inhibition [5]: 1.75% | inhibition [6]: 1.92% | inhibition [7]: 0.78% | inhibition [8]: 1.32% | inhibition [9]: 1.37% | inhibition [10]: 0.22% | inhibition [11]: 2.79% | inhibition [12]: -1.31% | inhibition [13]: 7.22% | inhibition [14]: 1.29% | inhibition [15]: 4.81% | inhibition [16]: 0.82% | inhibition [17]: 4.17% | inhibition [18]: 1.56% | inhibition [19]: 1.39% | inhibition [20]: 3.05%

Fc1ccc(-c2ncn(C3CCNCC3)c2-c2ccnc(Oc3ccc4c(c3)OCO4)n2)cc1
inhibition [1]: 3.03% | inhibition [2]: 3.72% | inhibition [3]: 3.6% | inhibition [4]: 2.63% | inhibition [5]: 3.07% | inhibition [6]: 6.26% | inhibition [7]: 4.11% | inhibition [8]: 2.72% | inhibition [9]: 3.99% | inhibition [10]: 3.86% | inhibition [11]: 4.45% | inhibition [12]: 1.79% | inhibition [13]: 3.25% | inhibition [14]: 0.76% | inhibition [15]: 6.01% | inhibition [16]: 3.69% | inhibition [17]: 5.73% | inhibition [18]: -0.69% | inhibition [19]: 0.53% | inhibition [20]: 6.35%

C#Cc1cccc(Nc2ncnc3ccc(OCCCCNCCS(C)(=O)=O)cc23)c1
inhibition [1]: 3.55% | inhibition [2]: 3.74% | inhibition [3]: 5.99% | inhibition [4]: 3.88% | inhibition [5]: 4.33% | inhibition [6]: 3.82% | inhibition [7]: 4.46% | inhibition [8]: 4.2% | inhibition [9]: 6.4% | inhibition [10]: 4.13% | inhibition [11]: 4.43% | inhibition [12]: 4.55% | inhibition [13]: 12.9% | inhibition [14]: 1.77% | inhibition [15]: 7.62% | inhibition [16]: 3.96% | inhibition [17]: 10% | inhibition [18]: -0.65% | inhibition [19]: 0.48% | inhibition [20]: 3.18%

NCc1ccc(-n2c(-c3nonc3N)nc3cnccc32)cc1
inhibition [1]: 36.2% | inhibition [2]: 5.32% | inhibition [3]: 11.7% | inhibition [4]: 5.18% | inhibition [5]: 17.3% | inhibition [6]: 3.68% | inhibition [7]: 28.2% | inhibition [8]: 5.3% | inhibition [9]: 7.27% | inhibition [10]: 6.07% | inhibition [11]: 8.19% | inhibition [12]: 4.91% | inhibition [13]: 7.23% | inhibition [14]: 4.76% | inhibition [15]: 6.27% | inhibition [16]: 4.11% | inhibition [17]: 8.49% | inhibition [18]: 2.03% | inhibition [19]: 4.78% | inhibition [20]: 4.91%
